High-throughput results from PubChem BioAssay.
A selection: hits, their analogues and other compounds. The true share with any hit is near 18%.
DT40 TDP1 CPT: growth inhibition of DT40 Tdp1-/-;hTDP1 cells with camptothecin (screen for TDP1 inhibitors). Potency, µM (top dose mostly 46.2 µM), without a hit: at the highest dose activity change, negative = growth inhibition, usual class: inhibitors. actives 12% (n = 420,000). chicken DT40 Tdp1-/-;hTDP1 cells + 20 nM CPT, ATP luminescence, 48 h; note: potency is the fitted concentration of half-maximal effect; nearly all actives have a fitted effect of over 55% in size
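Cell growth measured by CellTiter-Glo luminescence after a minimum 48 h, 37 C compound exposure with 20 nM CPT in Tdp1-knockout DT40 cells stably expressing hTDP1, seeded 400/well; qHTS titration format.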
DT40 TDP1 no CPT: qHTS for Inhibitors of human tyrosyl-DNA phosphodiesterase 1 (TDP1): qHTS in cells in absence of CPT; actives 15% (n = 420,000); AID 686978, 2013; DT40 Tdp1-/- hTDP1 cells, no CPT, ATP luminescence, 48 h; Potency, µM (doses to about 46.2 µM), without a hit: at the highest dose activity change, negative = growth inhibition, hits mostly inhibitors; note: potency is the fitted concentration of half-maximal effect; nearly all actives have a fitted effect of over 55% in size
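No-CPT arm: Tdp1-/-;hTDP1 DT40 cells (400/well) plus compounds, incubated ≥48 hr at 37 °C. Readout CellTiter-Glo luminescence.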
IL-1B inflam inh: blocks inflammasome-driven IL-1 beta release; THP-1 LPS/ATP IL-1B secretion, AlphaLISA, 16 h; stronger effect = lower value; activity change, % at 57.5 µM; actives 4.7% (n = 360,000); in the data active = activity change below about -50%; inconclusive = mostly about -30% to -49%
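Secreted IL-1B measured by AlphaLISA bead assay after 16 h compound exposure of THP-1 cells; compounds (final up to 57.5 uM) added 1 h before LPS (250 ng/mL) and ATP (1.25 mM) stimulation; lower signal means less secretion.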
CtBP-E1A inh: CtBP/E1A binding inhibition | actives 0.49% (n = 340,000) | AlphaScreen GST-E1A/His-CtBP binding, 1536-well; stronger effect = lower value | activity change, % (test concentration not listed); in the data active = activity change below about -65%; inconclusive = mostly about -30% to -63%
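AlphaScreen with 125 nM GST-E1A and 125 nM His-CtBP (5X stocks) in Tris pH 8.0, 300 mM NaCl, BSA, Tween 20, TCEP. Compounds preincubated 2 h at 37 deg C, then glutathione donor/nickel acceptor beads added for 1 h at 37 deg C in dark.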
TDP1 inh: inhibitors of human tyrosyl-DNA phosphodiesterase TDP1. Q9NUW8. recombinant TDP1, AlphaScreen DNA substrate cleavage. Potency, µM (titrated, usually from 130 µM), for inactives: top-dose activity change, negative = inhibition, actives largely listed as inhibitors. actives 0.28% (n = 350,000). AID 485290; note: potency is the fitted concentration of half-maximal effect; nearly all actives have a fitted effect of over 40% in size
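Signal: AlphaScreen proximity between streptavidin donor and anti-FITC acceptor beads on intact substrate. Reaction: Tdp1 1 nM, substrate 15 nM final, 5 min RT after 15 min compound preincubation.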
Six1-Eya2 inh: blocks human Six1 binding to Eya2. Q15475+O00167. AID 651725. actives 0.56% (n = 360,000). AlphaScreen GST-Six1/His-Eya2 binding, biochemical; stronger effect = lower value. activity change, % (test concentration not listed); in the data active = activity change below about -65%; inconclusive = mostly about -30% to -63%
Target sequence (O00167 whole entry, looked up): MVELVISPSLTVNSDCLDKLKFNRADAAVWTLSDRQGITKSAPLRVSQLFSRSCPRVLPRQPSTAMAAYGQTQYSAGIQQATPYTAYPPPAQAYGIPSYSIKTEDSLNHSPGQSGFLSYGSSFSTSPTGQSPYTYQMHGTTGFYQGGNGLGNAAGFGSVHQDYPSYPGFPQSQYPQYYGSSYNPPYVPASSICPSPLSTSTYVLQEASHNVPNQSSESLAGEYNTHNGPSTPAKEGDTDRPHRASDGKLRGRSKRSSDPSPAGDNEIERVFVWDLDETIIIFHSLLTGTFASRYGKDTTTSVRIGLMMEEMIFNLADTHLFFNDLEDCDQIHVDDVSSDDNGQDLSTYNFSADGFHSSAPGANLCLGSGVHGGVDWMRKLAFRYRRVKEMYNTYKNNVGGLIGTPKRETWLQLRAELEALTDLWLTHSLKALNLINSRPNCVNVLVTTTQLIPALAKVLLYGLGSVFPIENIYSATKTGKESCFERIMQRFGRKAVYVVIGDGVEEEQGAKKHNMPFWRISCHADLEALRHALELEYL
Target sequence (Q15475 whole entry, looked up): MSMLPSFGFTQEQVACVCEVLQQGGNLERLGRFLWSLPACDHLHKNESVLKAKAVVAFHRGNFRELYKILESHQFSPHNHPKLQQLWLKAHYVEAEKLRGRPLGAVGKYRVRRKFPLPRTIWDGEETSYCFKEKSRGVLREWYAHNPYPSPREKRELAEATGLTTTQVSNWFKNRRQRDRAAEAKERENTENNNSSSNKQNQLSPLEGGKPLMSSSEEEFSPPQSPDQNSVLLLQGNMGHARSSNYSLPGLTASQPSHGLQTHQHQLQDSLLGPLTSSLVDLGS
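Compounds are tested against tagged Six1 and Eya2 proteins bridged by glutathione donor and nickel acceptor beads; after a one-hour incubation at 37 °C without light, AlphaScreen emission is recorded.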
Active calls of the source: *; ? = inconclusive; / = no result shown; [ ] = another dose, or the depositor's remark. Unless noted, calls come from the whole dose curve; as a rule, active = well fitted curve in the direction sought with a large enough effect; inconclusive = small, poorly fitted or top-dose-only effect, or another doubt; inactive = no such curve, though single readings can be large; an effect the other way counts as inactive or inconclusive. % is set by controls: 0 for no effect and ±100 for the full control effect.

SMILES	DT40 TDP1 CPT	DT40 TDP1 no CPT	IL-1B inflam inh	CtBP-E1A inh	TDP1 inh	Six1-Eya2 inh
O=C(CCc1nnc(-c2ccc3c(c2)OCO3)o1)NC(c1cccnc1)C(F)(F)F (stereo unspecified)	-28%	?	31	7	-6%	1
COCCCNc1ncnc2c1c(-c1ccccc1)cn2-c1ccc(C)c(Cl)c1	18µM*	?	/	/	5%	/
O=C(NCCNC1CCC(c2ccccc2)CC1)c1cccs1 (stereo unspecified)	?	?	-72*	1	-6%	7
Cc1ccn2c(-c3csc(NCc4ccco4)n3)c(C)nc2c1	15µM*	18µM*	-20	-12	4%	-12
Cc1c(/C(O)=C2\C(=O)C(=O)N(CCCN(C)C)C2c2cccs2)cnn1-c1ccccc1 (stereo unspecified)	1%	2%	?	0	/	19
O=C(O)c1ccc(N/N=C/c2c[nH]c3ccccc23)cc1	1%	6%	14	/	/	-1
Cn1c(=O)[nH]c(=O)c2c1nc(N1CCCC1)n2CCCSc1nc2ccccc2o1	23µM*	?	12	-3	6%	-1
O=C(CCN1C(=O)c2ccccc2C1=O)Nc1ccc(S(=O)(=O)NC2=NCCCCC2)cc1	5%	-2%	6	6	8%	1
Cc1cc(CNC(=O)c2cnn(-c3nccc(-c4cc(C)sc4C)n3)c2C2CC2)on1	16µM*	?	/	/	/	/
C/C(=C/Cc1c(O)cc2oc(C)cc(=O)c2c1O)COC1OC(CO)C(O)C(O)C1O (stereo unspecified)	1%	2%	27	2	-7%	0
COc1ccc(CNC(=O)CN(Cc2ccccc2)S(=O)(=O)c2ccc(Cl)cc2)cc1	?	18µM*	-16	8	-6%	-1
CC(=O)N1CCN(C(=O)CSc2ncnc3sc(C)c(C)c23)CC1	-3%	-4%	11	-1	1%	-2
CCC(CC)c1nn2c(=O)cc(COc3ccc(NC(=O)c4cccc(Cl)c4)cc3)nc2s1	-1%	-15%	/	/	1%	/
COc1ccc(-c2nc3ccccc3c(=O)n2NC(=S)N(C)C)cc1	12µM*	12µM*	-9	1	5%	7
COc1ccc(C(=O)N(CC(=O)Nc2sc(C)c(C)c2C(N)=O)C2CCCC2)cc1	?	?	6	11	3%	-2
c1ccc(CCNc2cnccn2)cc1	0%	2%	6	-4	/	1
COc1cccc2c1OC1(C)CC2NC(=O)N1c1cccc(C(=O)Nc2ccc3c(c2)OCCO3)c1 (stereo unspecified)	?	18µM*	10	-2	4%	-4
COC(=O)c1ccc(N2CCN(C)CC2)c(NC(=O)c2sc3ccccc3c2Cl)c1	23µM*	16µM*	-14	0	/	-5
Cc1ccccc1C1c2[nH]c3ccccc3c2C[C@H]2C(=O)N(c3ccccc3C(=O)NCCN3CCOCC3)C(=O)N12 (stereo partly specified)	?	?	-1	1	/	-3
CCOc1ccc(CCN2C(=O)C(=O)N([C@@H](CC(C)C)CN3CCC[C@H]3CN3C(=O)C(=O)NC[C@@H]3CC(C)C)C[C@@H]2Cc2ccccc2)cc1	?	?	-92*	-3	/	14
O=C(COC(=O)c1c(F)cccc1F)Nc1ccc(N2CCCCC2)cc1	7%	10%	11	-13	7%	-20
CCOc1cccc(NC(=O)c2ccc(S(=O)(=O)N(C)C)cc2)c1	?	?	-8	1	3%	-1
O=C(Cc1ccccc1)NNC(=O)Cc1ccccc1	5%	2%	-1	/	5%	6
O=C(C1CCCO1)N1CCN(C(=S)Nc2ccc(Cl)cc2Cl)CC1 (stereo unspecified)	-1%	0%	-6	3	3%	6
Cc1cc(NC(=O)c2cc(-c3ccc(OC(C)C)cc3)nc3ccccc23)no1	-61%	8.2µM*	-3	-6	7%	5
SMILES	DT40 TDP1 CPT	DT40 TDP1 no CPT	IL-1B inflam inh	CtBP-E1A inh	TDP1 inh	Six1-Eya2 inh
CCOC(=O)Cc1cnc(NC(=O)CSc2nc3ncnc(N)c3[nH]2)s1	-18%	-14%	0	-3	-4%	-11
CCOc1ccc(OCCC(=O)OCC(=O)Nc2cc(OCC)c(N3CCOCC3)cc2OCC)cc1	18µM*	26µM*	-13	-12	-14%	?
COc1ccc(C(=O)N2CCN(c3ccc(C)c(C)c3)CC2)cc1OC	?	16µM*	21	-5	1%	-12
CCN(CC)C(=O)CN(C#N)c1nc(C)cc(C)n1	-16%	-17%	2	0	3%	7
c1ccc(Cc2c(-c3ccccc3)nc3c4ccccc4ccn23)cc1	?	?	40	4	/	-2
CN(C)c1cccc2c1c(NC(=O)Nc1ccc(F)cc1F)nn2C	?	?	-53*	/	11%	0
CC(=O)Nc1cc(-c2cccc(NS(C)(=O)=O)c2)cn2c(-c3cccc(C(C)=O)c3)cnc12	16µM*	18µM*	64	-20	/	-16
COc1cc(OC)c2ccc(=O)oc2c1C(CCN1CCCC1)c1ccc(N(C)C)cc1 (stereo unspecified)	9.2µM*	?	-2	-16	17%	-16
Cn1c(CN2CCOCC2)nnc1SCc1ccc(C#N)cc1	-12%	-3%	-12	8	-3%	3
O=C(/C=C/NNC(=O)c1ccc(Br)cc1)c1ccccc1	2.9µM*	4.1µM*	8	1	8%	-9
Cn1c(=O)c2cc(NC(=S)NC3CC3)ccc2n1Cc1cccc(C(F)(F)F)c1	-23%	?	34	-15	/	2
O=C(CN1CC(=O)Oc2ccccc21)OCC(=O)c1ccccc1	?	?	71	-92*	-12%	-91*
O=C(Nc1ccc(Cl)cc1)C1CCCN1C(=O)NCc1ccccc1 (stereo unspecified)	2%	-6%	-8	-17	6%	0
O=C(CCC(=O)OCc1ccc(Cl)cc1)Nc1cccc([N+](=O)[O-])c1	-27%	-21%	6	5	8%	0
COc1ccc(/C=N/NC(=O)c2cc(-c3ccccc3)nc3ccccc23)c(C(=O)O)c1OC	-16%	-23%	1	2	/	1
Cc1cc(Cl)ccc1OCC(=O)Nc1cccc(-c2nc3ccccc3o2)c1	?	13µM*	/	/	/	/
CCOC(=O)c1cc2c(=O)n3ccccc3nc2n(CC2CCCO2)c1=NC(=O)c1cccc(C(F)(F)F)c1 (stereo unspecified)	-26%	-24%	/	/	0%	/
